Among the data in PubChem BioAssay (NCI) are growth values, retold here.

The panel holds about 83,000 compounds, 20% with a hit somewhere; the sample as a whole holds those more often.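 In brief: 96-well plates, 48 h treatment, single concentration, percent growth endpoint.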 Values without a mark were called inactive. Calls of active or inactive are those of the source. The calls were made as follows: active = growth percent below 10; inactive = the rest.

This experiment concerns MDA-MB-468 breast. As to the kind of experiment: NCI-60 one-dose screen, 48 h (100 = growth as untreated, 0 = no growth, -100 = all killed). The note with it: 10 µM unless noted.
Regarding `Cc1cc2c(C#N)n3c(c2cc1C)C(=O)C(c1ccccc1)Oc1ccccc1-3` (centres undefined), the growth was 50%.

Turning to `COc1cc(NC(=O)c2cccc(-c3cc(=O)c4c(O)c(OC)c(OC)cc4o3)c2)cc(OC)c1OC`, the growth was 59.9%. For `C(=C\c1nc2ccccc2[nH]1)/c1nc2ccccc2[nH]1` the value was 106%; for `Oc1ccc(CN2CCC(N3CCCCC3)CC2)c2cccnc12`, 23.9%; for `COc1cc(/C=C/C(=O)/C=C(/C=C/c2ccc(OC(C)=O)c(OC)c2)OB(F)F)ccc1OC(C)=O`, 48.8%.

Consider `CCCC(=O)Oc1ccc(/C(=C(\C)c2ccc(Cl)cc2)c2ccc(OCCN(CC)CC)cc2)cc1`, for which the growth is -64.1% (active).

In the case of `C[C@]12CC[C@H]3[C@@H](CC[C@H]4C[C@@H](O)CC[C@@]43C)[C@@H]1CC(=O)C2`, the growth was 113%. For `CN(C)c1ccc2nc3ccc(=N)cc-3sc2c1` the value was 38.6%. For `O=C(Nc1cn[nH]c1-c1nc2ccc(CN3CCOCC3)cc2[nH]1)NC1CC1` the value was 25.5%.
